Compounds with a hit are over-represented: about 1.9% of the library has one in this group of screens.
ZTA DNA inh = counter-screen for EBNA-1 inhibitors: inhibitors of Epstein-Barr virus ZTA; inhibition, % at 11 µM; P03206; ZTA-DNA binding, fluorescence polarization; 0.15% of 320,000 active; in the data active means inhibition above about 33%
EBNA-1 inhibitor = EBNA-1 DNA-binding inhibitors, primary screen, biochemical, fluorescence polarization; inhibition, % at 14.8 µM; 0.34% of 300,000 active; AID 1950, 2009; in the data active means inhibition above about 28%
p47phox inh = p47phox/p22phox peptide binding inhibitors, primary screen, biochemical, uHTS, NADPH oxidase regulatory subunit; AID 1274, 2008; 0.53% of 220,000 active; Neutrophil cytosol factor 1 (Homo sapiens), P14598; fluorescence polarization, 2 h; inhibition, % at 24.7 µM;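 active means inhibition above about 30%, limit read from the data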
aDG glyco up = activators of alpha-DG glycosylation, primary screen, uHTS, Pro5-aDG cells, AlphaScreen; activation, % at 10 µM; 0.22% of 360,000 active; alpha-DG glycosylation AlphaScreen (IIH6); 0% Pro5, 100% B10-LARGE cell signal; AID 624168, 2012;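 active means activation of at least 8% versus controls, or a plate z-score of at least 8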;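 further: Pro5 are CHO cells carrying HIG-tagged alpha-DG that lacks glycosylation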
PG9 Ab binder = binders of HIV-1 gp120 antibody PG9, primary screen, biochemical, TR-FRET. HIV-1 gp120 / PG9 antibody interaction. TR-FRET gp120-PG9 antibody binding. inhibition, % at 6.7 µM. 0.43% of 360,000 active. AID 624416, 2012; in the data active means inhibition above about 8.5%
NR1D1 modulator = modulators of Rev-erb alpha DNA binding, primary screen, biochemical, FITC-DNA, fluorescence polarization, uHTS; Nuclear receptor subfamily 1 group D member 1 (Homo sapiens), P20393; Rev-erbα–FITC-DNA binding, 90 min; activity, % at 10 µM; 0.79% of 370,000 active;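 active means activity above about 14%, limit read from the data; passing the limit was not always enough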
Target sequence (P20393 whole entry, looked up): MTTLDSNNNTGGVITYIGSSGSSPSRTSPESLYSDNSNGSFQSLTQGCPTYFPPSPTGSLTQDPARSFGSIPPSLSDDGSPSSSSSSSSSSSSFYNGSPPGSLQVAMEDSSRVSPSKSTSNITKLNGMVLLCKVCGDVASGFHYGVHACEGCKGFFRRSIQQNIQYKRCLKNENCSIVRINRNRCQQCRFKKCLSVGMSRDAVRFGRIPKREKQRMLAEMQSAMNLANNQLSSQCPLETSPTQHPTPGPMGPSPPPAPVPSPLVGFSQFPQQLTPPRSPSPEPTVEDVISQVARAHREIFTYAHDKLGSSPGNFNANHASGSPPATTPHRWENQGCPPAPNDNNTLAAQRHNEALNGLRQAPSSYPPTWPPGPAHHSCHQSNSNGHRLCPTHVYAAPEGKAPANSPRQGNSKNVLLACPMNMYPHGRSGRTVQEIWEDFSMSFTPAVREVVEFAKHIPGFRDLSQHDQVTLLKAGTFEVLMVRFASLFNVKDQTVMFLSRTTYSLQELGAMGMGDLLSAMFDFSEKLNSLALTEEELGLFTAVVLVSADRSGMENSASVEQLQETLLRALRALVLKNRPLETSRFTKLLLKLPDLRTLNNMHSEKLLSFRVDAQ
NR1D1 mod conf = modulators of Rev-erb alpha DNA binding, confirmation, biochemical, FITC-DNA, fluorescence polarization, single point. 90 min. 61% of 3,000 active. AID 1259319, 2017. activation, % at 25 µM. shares compounds with NR1D1 modulator;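 active means activation at or above a set limit, or at least 3 SD above the negative control mean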
RORg DNA counter = modulation of RORgamma DNA binding, dose response, counter-screen for Rev-erb alpha modulator project, biochemical, fluorescence polarization, FITC-DNA. purified RORgamma protein-FITC-DNA binding. 8% of 910 active. shares compounds with NR1D1 modulator. IC50, µM;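 active means Compounds whose fitted half-maximal concentration for disrupting protein-DNA binding is below 10 micromolar; the record names Rev-erb in its text, so the target is in doubt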
Hits are given with their value; - = inactive; . = no result given; ! = repeats disagree.

SMILES	ZTA DNA inh	EBNA-1 inhibitor	p47phox inh	aDG glyco up	PG9 Ab binder	NR1D1 modulator	NR1D1 mod conf	others
O=C1COc2ccc(C(=O)COC(=O)c3c(F)cccc3Cl)cc2N1	-	.	.	-	-	16.0	-
COc1ccc(CN(CCN2CCOCC2)C(=O)c2cc(F)ccc2C)cc1OC	.	.	.	.	.	-	.
O=C(Nc1ccc(OCc2ccccc2)cc1)c1ccccc1	-	-	-	-	-	-	.
O=S(Cc1cc(Sc2ccccc2)nc(-c2ccccc2)n1)c1ccccc1 (stereo not given)	-	-	-	-	-	25	-
COc1ccc(CN(C)C(=O)c2cc(-c3ccccc3)nc3ccc(C)cc23)c(OC)c1	.	.	.	-	-	-	.
COC(=O)c1ccc2nc(-c3ccccc3)c(Cc3ccccc3C(F)(F)F)n2c1	.	.	.	-	-	22	19
CCOc1ccc2nc(NCCNC(=S)NCCCN(C)C)c(C#N)cc2c1	-	-	-	-	-	-	.
Cc1ccc(OCc2nnc(NC(=O)c3cccnc3)s2)cc1	-	-	-	-	-	-	.
COC(=O)[C@]12C=CCN1[C@H](c1ccc(OC)c(OC)c1)c1c(c3ccccc3n1S(=O)(=O)c1ccc(C)cc1)C2	.	.	.	.	.	-	.
Cc1cc2nc3s/c(=C/c4ccc(-c5ccccc5C(=O)O)o4)c(=O)n3c2cc1C	-	-	.	-	-	-	.
N#C/C(=C/C1=C(N2CCOCC2)C(=C/c2ccc(Cl)cc2)/CC1)C(=O)Nc1ccccc1F	.	.	.	-	-	27.0	-
Brc1ccc(Cn2nnc(-c3ccc(N4CCOCC4)cc3)n2)cc1	.	.	.	.	.	-	.
O=C(NCCc1ccccc1)OCc1cn(-c2cccc(F)c2F)nn1	.	.	.	.	.	-	.
CCc1c(C)c(C#N)c2nc3ccccc3n2c1N(C)C	-	-	-	-	-	-	.
CCC(=O)N=c1sc2c(OC)ccc(OC)c2n1C	-	-	.	-	-	47	30	RORg DNA counter=-
CCCCOc1ccc(-c2c(C#N)c(N)nc(SCC(N)=O)c2C#N)cc1	-	-	-	-	-	-	.
Clc1cccc2sc(-c3nnc(-c4ccccc4)o3)c(Cl)c12	-	-	.	-	-	38	31
O=C(CCc1ccccc1)N[C@H]1[C@@H](OC(=O)c2cccnc2)CCC[C@]12C(=O)N(Cc1ccccc1)c1ccccc12	.	.	.	.	.	-	.
COc1ccc(OC)c2c1sc(=NC(=O)C1COc3ccccc3O1)n2C (stereo not given)	-	-	-	-	-	29	21
CC(=O)c1cc(C#N)c(SCCC(C)C)nc1C	-	-	-	-	.	-	.
CC1(C)CC(=O)N(CC(=O)N2CCN(Cc3ccccc3)CC2)c2ccccc2S1(=O)=O	.	.	.	.	.	-	.
O=S(=O)(c1ccc(Br)cc1)N1CCN(c2cc(-c3ccccc3)nc3ncnn23)CC1	-	-	-	-	.	30	26
Cc1nn(C)c(C)c1N1C(=O)c2cccc3c(N)ccc(c23)C1=O	-	-	-	-	-	174.7	156.7	RORg DNA counter=1.83
CCN(CC)C(=O)c1ccc2c(=O)n(Cc3cccc(Br)c3)c(=S)[nH]c2c1	-	-	.	.	-	33	-
CCOCCCNC1=C(Cl)C(=O)c2ccccc2C1=O	-	-	-	-	-	-	.
SMILES	ZTA DNA inh	EBNA-1 inhibitor	p47phox inh	aDG glyco up	PG9 Ab binder	NR1D1 modulator	NR1D1 mod conf	others
O=S(=O)(c1ccccc1)c1nnn2c1nc(NC1CCN(Cc3ccccc3)CC1)c1ccccc12	-	-	.	-	-	47	-
S=C(NCc1ccc(Cl)cc1)OC1CCC12CCC(c1ccccc1)CC2 (stereo not given)	.	.	.	.	.	-	.
COC(=O)c1c(NC(=O)c2ccccc2)sc(C(=O)c2ccccc2)c1C	-	-	-	-	-	27	-
CCOC(=O)/C(C#N)=C/Nc1cc(C(=O)OCC)cc2c(OC)c(OC)ccc12	.	.	-	-	-	30.8	-
COc1cccc(C=Cc2nccc3ccccc23)c1OC	.	.	.	-	-	-	.
CC(C)N1CCCCC(NC(=O)c2c(F)cccc2F)C1=O (stereo not given)	.	.	.	.	.	-	.
Cc1[nH]nc2nc(SCC(=O)NCCC3=CCCCC3)n(-c3ccc(Br)cc3)c(=N)c12	-	-	.	-	-	28.9	30.0	RORg DNA counter=-
CN(C)/C=N/c1c(C#N)cnn1-c1nc2ccccc2s1	-	-	-	-	-	50	19
COc1ccc(S(=O)(=O)N2CCN(c3cc(-c4ccccc4)nc4ncnn34)CC2)cc1	-	-	-	-	-	-	.
CC(C)(N[C@@H](Cc1ccccc1)C(=O)NCCc1c[nH]c2ccccc12)C(=O)NC1CCCCC1	.	.	.	.	.	-	.
CCSc1ncnc2c1oc1ccccc12	-	-	-	-	-	-	.
O=C1c2ccccc2C(Nc2ccc(F)c(Cl)c2)N1c1ccccn1 (stereo not given)	-	-	-	-	-	-	.
O=C(Nc1nnc(-c2ccc3c(c2)OCCO3)o1)c1ccc(Cc2ccccc2)cc1	-	-	-	-	-	31	-
Cc1ccc(NC(=O)c2sc3nc(N4CCOCC4)c4c(c3c2N)CC(C)(C)OC4)cc1	-	-	.	-	-	-	.
O=C(Cn1c(=O)n(CC2CCCO2)c(=O)c2ccccc21)c1ccc(Cl)c(Cl)c1 (stereo not given)	-	-	-	-	-	27.4	23.6
COc1cc(OC)cc(-c2c(Sc3ccccc3)c3cc(-c4cnc(N5CCOCC5)nc4)ccc3n2C)c1	.	.	.	-	-	-	.
COc1ccc(NC(=O)CN(C)CC(=O)Nc2sc3c(c2C(N)=O)CCC3)cc1	-	-	.	-	-	-	.
COC(=O)c1ccccc1NC(=O)COC(=O)c1ccccc1N=Nc1ccc(N(C)C)cc1	-	-	-	-	-	26.1	29.3
COc1ccc2nc(-c3ccc(CN4CCC(c5nc6ccccc6[nH]5)CC4)cc3)c(-c3ccccc3)nc2c1	.	.	.	.	-	-	.
Cc1ccc(-c2c(C#N)c(N)n(-c3ccccc3C)c(=O)c2C#N)cc1	.	.	.	-	-	-	.
COc1ccc(NC(=O)CSc2nc3ccccc3cc2Cc2ccccc2)cc1	-	-	-	-	-	27.0	21.8
Cc1ccc(C(=O)Oc2ccc(-c3nccc(-c4ccccn4)n3)cc2)cc1	-	-	-	-	-	19.6	-
